Test [1] addresses Thyrotropin receptor (Homo sapiens) (UniProt P16473). Put plainly: qHTS assay to identify small molecule antagonists of the thyroid stimulating hormone receptor (TSHR) signaling pathway (AID 1259385; calls by dose curve; further: nearly all actives have a fitted effect of over 20% in size). In a few lines:
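Antagonist mode: compound-treated TSHR-expressing HEK293 cells were stimulated with 1.5 ng/mL TSH (final) in presence of Ro20-1724 for 30 min at RT. HTRF cAMP detection after 1 h; each compound tested at 15 concentrations, triplicate.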
(In qHTS, concentration-response curves come from the screen itself.)

Test [2] is described as follows: qHTS assay to identify small molecule agonists of the estrogen receptor alpha (ER-alpha) signaling pathway in the presence of an antagonist - cell viability counter screen (AID 1259386).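 Further: cells exposed to compounds for 22 h at 37 °C before the viability read; nearly all actives have a fitted effect of over 30% in size.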 Further: potency means the concentration at half of the fitted maximal effect. The essentials:
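The test measures whether compounds kill ER-alpha reporter cells (VM7Luc4E2) under antagonist co-treatment (ICI-182,780, 10.0nM). Fluorescence from CellTiter-Fluor is read after a 22hr exposure.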

Test [3] concerns the target Progesterone receptor (Homo sapiens) (UniProt P06401). Put plainly: qHTS assay to identify small molecule agonists of the progesterone receptor (PR) signaling pathway (AID 1346784; calls by dose curve; further: nearly all actives have a fitted effect of over 30% in size). The essentials:
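Agonist mode, quantitative HTS format in a HEK 293T line expressing a UAS-controlled beta-lactamase reporter; 16 hr compound exposure at 37C in 2% charcoal-stripped FBS, then LiveBLAzer B/G FRET fluorescence.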

For test [4] the target is unchanged. Put plainly: qHTS assay to identify small molecule antagonists of the progesterone receptor (PR) signaling pathway (AID 1346795; active means well fitted inhibition curve with a large enough effect in the signal ratio in the repeat runs, not every such curve was filed as active; the % refers to the signal ratio). The essentials: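 HEK293T PR-UAS-bla reporter cells in charcoal-stripped serum (2%) received compound after a 6 hr settling period, followed by R5020 agonist at 1 nM final; 16 hr incubation preceded the FRET substrate step and fluorescence measurement.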

Test [5] is described as follows: qHTS assay to identify small molecule antagonists of the progesterone receptor (PR) signaling pathway - cell viability counter screen (AID 1346798). Further: series mostly up to about 92 µM; nearly all actives have a fitted effect of over 50% in size. In a few lines:
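Same-well multiplex: after 16 hr at 37C with compound and R5020 stimulation, HEK293T cells carrying a UAS-bla reporter received LiveBLAzer substrate (2 hr RT), then CellTiter-Glo (30 min RT) for luminescent viability.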

Test [6] in a line: qHTS assay to identify small molecule agonists of the progesterone receptor (PR) signaling pathway - cell viability counter screen (AID 1346799; calls by dose curve; further: nearly all actives have a fitted effect of over 45% in size). The essentials:
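Counter screen for cytotoxicity: compound-treated PR-UAS-bla HEK293T cells (16 hr, 37C, 5% CO2) were assayed with CellTiter-Glo, luminescence measured after 30 min at room temperature.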

Test [7] in a line: qHTS assay to identify small molecule antagonists of the TGF-beta/Smad signaling pathway - cell viability counter screen (AID 1346824). Further: nearly all actives have a fitted effect of over 50% in size. In a few lines: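 Cytotoxicity counter-screen run in the same wells as the beta-lactamase Smad reporter read: CellTiter-Glo luminescence after 30 min at room temperature. HEK 293T SBE-bla cells had 5 hr compound exposure at 37 C with TGF-beta1 (0.25 ng/mL stock).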

Test [8] can be described thus: qHTS assay to identify small molecule agonists of the TGF-beta/Smad signaling pathway - cell viability counter screen (AID 1346829). Further: top concentration of the series differs between compounds; nearly all actives have a fitted effect of over 45% in size. The essentials: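 Luminescence from CellTiter-Glo, read after a 30 min room-temperature incubation, gives cell viability of SBE-bla HEK 293T cells treated 5 hr with compounds at 37 C.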
Test [9] has as its target Thyrotropin-releasing hormone receptor (Homo sapiens) (UniProt P34981). Put plainly: qHTS assay to identify small molecule antagonists of the thyrotropin-releasing hormone receptor (TRHR) signaling pathway (AID 1346877; active means well fitted inhibition curve with a large enough effect in the repeat runs, not every such curve was filed as active; further: series mostly up to about 51 µM). In a few lines:
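Overnight-plated (18 h, 37 °C) HEK293 cells expressing TRHR were dye-loaded 2 h, treated with compound, then stimulated with TRH at 1 nM final. Fluorescence intensity was captured every second for 3 min.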

The nature of test [10]: qHTS assay to identify small molecule agonists of the TGF-beta/Smad signaling pathway (AID 1346859; active means well fitted activation curve with a large enough effect in the signal ratio in the repeat runs, not every such curve was filed as active; the % refers to the signal ratio; further: series mostly up to about 77 µM). The essentials:
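Smad-responsive beta-lactamase reporter cells (HEK 293T) received compounds from DMSO stocks after overnight attachment, were incubated 5 hr, then treated 2 hr with FRET substrate before dual-emission fluorescence measurement (405 nm excitation).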

Among the data in PubChem BioAssay (Tox21) are Potency and outcome values, retold here.

A number with no mark means an inactive call. Results filed as inconclusive are left out. Activity calls are given as the source filed them. Unless noted, the call rests on the fitted dose curve; in most records, active means well fitted curve in the direction sought with a large enough effect in the repeat runs; inconclusive means weak or mixed curves; inactive means no such curve, though single readings can be large; an effect the other way counts as inactive or inconclusive.

Progesterone receptor (Homo sapiens), sequence (P06401 whole entry, looked up): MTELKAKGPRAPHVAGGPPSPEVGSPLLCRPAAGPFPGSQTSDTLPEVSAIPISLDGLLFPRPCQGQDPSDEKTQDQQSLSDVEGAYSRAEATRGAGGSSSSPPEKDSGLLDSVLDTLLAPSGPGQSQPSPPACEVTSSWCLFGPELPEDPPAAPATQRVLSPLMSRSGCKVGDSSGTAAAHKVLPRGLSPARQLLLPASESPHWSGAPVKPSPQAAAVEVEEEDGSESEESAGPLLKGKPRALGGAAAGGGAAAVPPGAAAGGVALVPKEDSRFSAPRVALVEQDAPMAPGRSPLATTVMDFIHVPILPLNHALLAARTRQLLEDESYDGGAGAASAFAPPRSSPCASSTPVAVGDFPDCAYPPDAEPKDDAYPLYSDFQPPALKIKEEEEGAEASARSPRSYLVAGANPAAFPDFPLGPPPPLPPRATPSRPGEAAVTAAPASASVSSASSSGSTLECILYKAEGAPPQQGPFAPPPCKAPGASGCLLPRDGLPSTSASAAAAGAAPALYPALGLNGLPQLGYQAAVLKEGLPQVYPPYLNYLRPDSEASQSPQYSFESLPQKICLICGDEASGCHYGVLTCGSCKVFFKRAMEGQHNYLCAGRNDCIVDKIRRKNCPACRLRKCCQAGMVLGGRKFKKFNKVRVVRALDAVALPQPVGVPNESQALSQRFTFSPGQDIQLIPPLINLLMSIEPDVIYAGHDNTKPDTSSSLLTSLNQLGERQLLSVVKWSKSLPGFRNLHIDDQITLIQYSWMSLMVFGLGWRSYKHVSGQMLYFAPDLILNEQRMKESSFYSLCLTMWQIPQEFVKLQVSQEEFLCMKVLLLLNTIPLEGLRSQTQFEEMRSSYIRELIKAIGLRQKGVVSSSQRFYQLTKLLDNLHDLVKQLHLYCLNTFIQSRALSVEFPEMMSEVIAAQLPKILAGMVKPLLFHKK
Thyrotropin-releasing hormone receptor (Homo sapiens), sequence (P34981 whole entry, looked up): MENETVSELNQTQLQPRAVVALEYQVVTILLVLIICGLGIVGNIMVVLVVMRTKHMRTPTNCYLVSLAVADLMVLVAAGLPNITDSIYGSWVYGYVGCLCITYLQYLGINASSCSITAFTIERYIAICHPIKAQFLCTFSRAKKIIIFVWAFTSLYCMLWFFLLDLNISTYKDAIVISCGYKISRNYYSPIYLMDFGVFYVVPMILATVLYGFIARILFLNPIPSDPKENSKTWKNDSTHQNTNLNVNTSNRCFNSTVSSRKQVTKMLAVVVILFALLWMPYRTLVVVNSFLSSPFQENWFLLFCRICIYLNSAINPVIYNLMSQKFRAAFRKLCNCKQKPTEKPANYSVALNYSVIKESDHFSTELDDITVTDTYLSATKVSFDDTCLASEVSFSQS
Thyrotropin receptor (Homo sapiens), sequence (P16473 whole entry, looked up): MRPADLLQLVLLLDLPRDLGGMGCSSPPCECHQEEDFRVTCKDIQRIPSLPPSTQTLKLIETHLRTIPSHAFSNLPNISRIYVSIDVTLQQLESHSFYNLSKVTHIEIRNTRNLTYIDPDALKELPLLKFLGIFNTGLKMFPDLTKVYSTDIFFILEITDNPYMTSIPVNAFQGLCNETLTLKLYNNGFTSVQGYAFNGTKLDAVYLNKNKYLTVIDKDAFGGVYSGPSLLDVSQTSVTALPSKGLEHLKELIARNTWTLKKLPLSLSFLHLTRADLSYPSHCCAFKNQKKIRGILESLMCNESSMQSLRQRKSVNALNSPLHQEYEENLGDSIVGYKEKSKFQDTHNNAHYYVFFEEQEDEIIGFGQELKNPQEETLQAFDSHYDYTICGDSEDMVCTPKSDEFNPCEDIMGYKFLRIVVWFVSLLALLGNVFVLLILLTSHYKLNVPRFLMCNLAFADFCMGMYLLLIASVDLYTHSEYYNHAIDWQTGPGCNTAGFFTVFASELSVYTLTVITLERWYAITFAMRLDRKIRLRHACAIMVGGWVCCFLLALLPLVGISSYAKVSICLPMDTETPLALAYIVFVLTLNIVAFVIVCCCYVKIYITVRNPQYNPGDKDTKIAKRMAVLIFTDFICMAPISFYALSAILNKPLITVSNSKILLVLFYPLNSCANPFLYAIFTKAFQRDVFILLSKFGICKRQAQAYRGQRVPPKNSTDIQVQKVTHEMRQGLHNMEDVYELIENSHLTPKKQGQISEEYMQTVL

As for `CC(=O)Nc1ccc(C)c(Cl)c1`, the Potency result in [1], in test [2], in test [3], in test [4], in test [5] and in test [6] was “inactive” in each case. The result in [7], in test [8] and in [9] was inactive.
As for `CN1C(=O)CC(c2ccccc2)C1=O` (stereo unspecified), the Potency entry in test [1], in test [2], in [3], in test [4], in test [5] and in [6] was “inactive” each time. In addition, the outcome in [8] and in test [10] was inactive.
Turning to `CN1CCN(N)CC1`, the Potency entry in test [1], in [2], in test [3], in test [4], in test [5] and in test [6] was “inactive” throughout. Further, the call in [7], in test [8] and in test [9] was inactive.
In the case of `CC1=NN(c2cc(Cl)c(S(=O)(=O)O)cc2Cl)C(=O)C1N=Nc1ccc(S(=O)(=O)O)cc1` (stereo unspecified), the Potency result in test [1], in [3], in test [4], in test [5] and in [6] was “inactive” each time. Besides, the Potency in [2] is 61.1 µM (active). The call in test [8], in test [10] and in [9] was inactive.
In the case of `O=c1[nH]c(=O)n([C@H]2C[C@H](O)[C@@H](CO)O2)cc1C(F)(F)F`, the Potency result in test [1], in test [2], in test [3], in [4], in [5] and in test [6] was “inactive” each time. The outcome in [8], in [10] and in test [9] was inactive.
Take `FC(F)(F)c1ccccc1`: the Potency entry in test [1], in test [2], in [3], in [4], in test [5] and in [6] was “inactive” throughout. Also, the result in test [8], in test [10] and in [9] was inactive.
Take `O=[N+]([O-])c1nccn1CO[C@@H](CO)[C@H](O)CO`: the Potency result in test [1], in test [2], in test [3], in test [4], in test [5] and in test [6] was “inactive” throughout. The result in test [7], in test [8], in [10] and in test [9] was inactive.
On to `Nc1ccc2ccccc2c1S(=O)(=O)O`, for which the Potency result in [1], in [2], in test [3], in test [4], in test [5] and in test [6] was “inactive” throughout. Further, the result in [7], in test [8], in [10] and in [9] was inactive.
As for `CCCCNc1ccc(C(=O)OCCN(CC)CC)cc1`, the Potency result in test [1], in test [2], in test [3], in [4], in test [5] and in test [6] was “inactive” throughout. Further, the result in test [7], in [8], in [10] and in test [9] was inactive.
For `CS(=O)(=O)c1ccc([C@@H](O)[C@@H](CF)NC(=O)C(Cl)Cl)cc1`, the Potency result in [1], in [2], in test [3], in test [4], in test [5] and in test [6] was “inactive” in each case. For the same compound, the outcome in test [7], in test [8], in [10] and in [9] was inactive.
In the case of `CCCC(CCC)(C(=O)OCC)C(=O)OCC`, the Potency entry in [1], in [2], in test [3], in [4], in [5] and in [6] was “inactive” in each case. The compound was called inactive in test [8], in [10] and in test [9].
Turning to `C=CCCCCCCCCO`, the Potency entry in test [1], in test [2], in test [3], in test [4], in [5] and in [6] was “inactive” throughout. Further, the outcome in [7], in test [8], in test [10] and in test [9] was inactive.
Take `CC(C)C(=O)OC/C=C/c1ccccc1`: the Potency result in test [1], in test [2], in test [3], in test [4], in test [5] and in test [6] was “inactive” in each case. In addition, the compound was classed as inactive in [8] and in test [9].
For `O=C1CCCCC1C1CCCCC1` (stereo unspecified), the Potency result in test [1], in test [2], in test [3], in [4], in test [5] and in test [6] was “inactive” throughout. Also, the compound was called inactive in test [7], in test [8], in [10] and in [9].
On to `CCCCCCCOC(=O)CCC`, for which the Potency result in test [1], in [2], in test [3], in test [4], in test [5] and in test [6] was “inactive” each time. Also, the result in [8] and in [10] was inactive.
`COC(=O)/C=C(/C)N`: the Potency entry in test [1], in [2], in test [3], in [4], in [5] and in [6] was “inactive” throughout. Also, the call in test [7], in test [8] and in test [9] was inactive.
Consider `C=O`, for which the Potency entry in test [1], in [2], in test [3], in test [4], in [5] and in [6] was “inactive” each time. The compound was called inactive in test [8].
For `CC1=C(O)C(=O)OC1C` (stereo unspecified), the Potency entry in test [1], in test [2], in [3], in [4], in test [5] and in [6] was “inactive” throughout. Besides, the call in test [8], in test [10] and in test [9] was inactive.
As for `CCCS(=O)c1ccc2nc(NC(=O)OC)[nH]c2c1` (stereo unspecified), the Potency entry in test [1], in [2], in test [3], in [4], in test [5] and in test [6] was “inactive” in each case. Further, the compound was classed as inactive in [7], in [8], in [10] and in test [9].
Turning to `CC(C)(C)c1cccc(O)c1`, the Potency entry in test [1], in test [2], in [3], in test [4], in test [5] and in test [6] was “inactive” in each case. Besides, the outcome in test [7], in test [8], in test [10] and in test [9] was inactive.
With `Cc1c(C(=O)NCCO)[n+](=O)c2ccccc2n1[O-]`, the Potency result in test [1], in [2], in [3], in test [4], in test [5] and in test [6] was “inactive” in each case. Further, the compound was called inactive in [7], in [8], in test [10] and in test [9].
On to `CCCCCOc1ccc(C2SC(=O)NC2=O)cc1OCC` (stereo unspecified), for which the Potency result in test [1], in test [2], in test [3], in test [4], in [5] and in test [6] was “inactive” throughout. Further, the compound was classed as inactive in [7], in [8] and in test [9].
Take `Cc1cn([C@@H]2O[C@H](CO)[C@@H](O)[C@@H]2F)c(=O)[nH]c1=O`: the Potency result in test [1], in [2], in test [3], in test [4], in test [5] and in test [6] was “inactive” each time. For the same compound, the call in [7], in [8], in test [10] and in test [9] was inactive.
Turning to `CC(=O)Oc1cc(C(C)C)c(OCCN(C)C)cc1C`, the Potency result in test [1], in [2], in [3], in test [4], in test [5] and in test [6] was “inactive” throughout. The compound was classed as inactive in test [7], in test [8], in test [10] and in test [9].
Turning to `C1CCOC1`, the Potency entry in test [1], in test [2], in test [3], in [4], in [5] and in test [6] was “inactive” each time. Besides, the call in [8], in test [10] and in test [9] was inactive.
Turning to `CN(C)CC[C@@H](c1ccc(Cl)cc1)c1ccccn1`, the Potency entry in [1], in test [2], in test [3], in test [4], in test [5] and in test [6] was “inactive” in each case. Also, the call in test [7], in test [8], in test [10] and in test [9] was inactive.
